This passage reports Potency results from PubChem BioAssay AID485297 (National Center for Advancing Translational Sciences (NCATS), 2010).

Structures are written as SMILES. About 9,100 (2.8%) of roughly 320,000 compounds were called active. Not shown: some 3% with an inconclusive outcome. Calls come from the whole dose curve; as a rule, active = well fitted activation curve with a large enough effect; inconclusive = small, poorly fitted or top-dose-only effect; inactive = no such curve, though single readings can be large or run the other way. Shown is part of a subset that was picked to be rich in actives. Entries that show only a call come without a potency.
Potency is the fitted concentration of half-maximal effect.

The assay in a line: qHTS Assay for Rab9 Promoter Activators. Note: nearly all actives have a fitted effect of over 60% in size. The note with it: Huh7 Rab9 promoter-luciferase reporter, luminescence, 24 h; series mostly up to 9.22 µM. In outline: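 Huh7 cells stably carrying Rab9 promoter–luciferase reporter, plated 1500 cells/well, compound added after 2 h and incubated 24 h at 37 °C; luciferase luminescence then read after 10 min with detection reagent.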
As for `Nc1cc(N)nc(SCC(=O)Nc2cccc(S(=O)(=O)N3CCCCC3)c2)n1`, the Potency entry is “inactive”.

With `COc1ccccc1C(=O)NCC(=O)NCCSc1ccc(Br)cc1`, the Potency result is “inactive”.

In the case of `Cc1ccc(C(=O)Cn2cc([N+](=O)[O-])nc2C)cc1`, the Potency result was “inactive”.

For `O=C(c1cc(COc2c(F)cccc2F)on1)N1CCSCC1`, the Potency is 3160 nM (active).

In the case of `CC(C)C(NC(=O)c1c(F)cccc1F)C(=O)NCc1ccncc1` (stereo unspecified), the Potency result was “inactive”.

In the case of `Cc1cnc(NC(=O)c2ccc(Cl)nc2)s1`, the Potency was 2820 nM (active).

As to `COC(=O)c1ccc(C)c(NC(=O)C2CC(=O)N(C3CCCC(C)C3C)C2)c1` (stereo unspecified), the Potency entry is “inactive”.

As to `CCCCSc1nnc(-c2ccc(C)cc2)o1`, the Potency was 1580 nM (active).

`Cc1cc(NC(=O)CSc2nnc(-c3ccc(Cl)s3)o2)no1`: the Potency result was “inactive”.

Take `N#Cc1c(NC(=O)CCCl)sc2c1CCCCC2`: the Potency entry was “inactive”.

As to `COCCN(C(=O)CC1CCCCC1)c1c(N)n(CC(C)C)c(=O)[nH]c1=O`, the Potency entry is “inactive”.

On to `O=C(CSc1nnc(N2CCOCC2)n1-c1cccc(F)c1)N1CCN(c2ccccn2)CC1`, for which the Potency result was “inactive”.

Regarding `CN(Cc1ccccc1)C(=O)COc1ccccc1`, the Potency is 2240 nM (active).

Take `C/C(N)=C(/C#N)C(=O)COC(=O)CNS(=O)(=O)c1ccc(C)cc1`: the Potency entry was “inactive”.

In the case of `CC(NC(=O)CN(C)S(=O)(=O)c1ccc(F)cc1)C1CC2CCC1C2` (stereo unspecified), the Potency entry is “inactive”.

Regarding `C=CCN1C(=O)C(Cc2cccc(Cl)c2)S/C1=N/N=C/c1ccco1` (stereo unspecified), the Potency result was “inactive”.

Consider `O=C(c1cc(-c2ccc(O)cc2)on1)N1CCCc2ccccc21`, for which the Potency entry was “inactive”.

`Cc1ccc(OC(=O)c2c(C)nn(-c3ccccc3)c2C)cc1`: the Potency is 3160 nM (active).

With `O=C(Nc1ccc(S(=O)(=O)N2CCCC2)cc1Cl)C1=COCCO1`, the Potency result was “inactive”.

On to `O=C(Nc1cccc(NC(=O)c2ccco2)c1)c1cnccn1`, for which the Potency entry was “inactive”.

As for `COc1ccc2nc(NC(=O)[C@@H]3CCCN3C(=O)c3cccs3)sc2c1`, the Potency entry is “inactive”.

As for `O=C(COC(=O)CCCSc1nc2ccccc2[nH]1)Nc1ccc(Oc2ccccc2)cc1`, the Potency entry is “inactive”.

Regarding `COc1ccc2nc(SCc3ccccc3)nc(C)c2c1`, the Potency was 1410 nM (active).

As for `COc1ccc2c(c1)[C@H]1[C@H](CO2)[C@H](c2ccccc2)[C@]2(C)C(=O)Nc3cc(F)c(F)cc3C(=O)N12`, the Potency result was “inactive”.

As for `Cc1cc(O)cc(O)c1C(=O)Cc1cnn(-c2ccccc2)c1`, the Potency result was “inactive”.

Turning to `CCc1noc(C)c1C(=O)Nc1nc2ccc(OC)cc2s1`, the Potency result is “inactive”.

Consider `COc1ccc(-c2cc(C(=O)NCCCn3ccnc3)no2)cc1`, for which the Potency entry was “inactive”.

For `CCS(=O)(=O)Nc1ccc(C(=O)NCCSc2ccccc2)cc1`, the Potency entry is “inactive”.

On to `O=C(CSC(=S)N1CCOCC1)c1cc(Br)cc(Br)c1O`, for which the Potency result was “inactive”.

For `CC(=O)Oc1ccc2c(=O)oc(-c3ccc([N+](=O)[O-])cc3)nc2c1`, the Potency entry was “inactive”.

As for `O=C(CC1SC(N2CCCC2)=NC1=O)Nc1ccc(C(=O)NCCc2ccc(F)cc2)cc1` (stereo unspecified), the Potency entry is “inactive”.

For the compound `Cc1cccc(C)c1NC(=O)CN(C)C(=O)CCC(=O)c1ccccc1`, the Potency entry is “inactive”.

`Cn1c(SCC(=O)Nc2ccc(N3CCOCC3)cc2)nnc1C(F)(F)F`: the Potency entry was “inactive”.

As for `CCOc1cccc(-n2nnnc2-c2ccc(OC)cc2)c1`, the Potency entry is “inactive”.

In the case of `Cn1c(CCC(=O)OCC(=O)NCc2ccccc2Cl)nc(=O)c2ccccc21`, the Potency entry was “inactive”.

In the case of `Cc1ccc(SCCC(=O)Nc2cc(C)on2)cc1`, the Potency entry is “inactive”.

Consider `O=C(Nc1ccc2c(c1)OCO2)c1ccc(N2C(=O)c3ccccc3C2=O)cc1`, for which the Potency result is “inactive”.

For the compound `Cc1ccc(Nc2nnc(SC(C)C(=O)NC3CC3)s2)cc1` (stereo unspecified), the Potency result was “inactive”.

For the compound `O=C(CSC(=S)N1CCOCC1)c1ccccc1`, the Potency was 447 nM (active).

Take `CN(CCO)Cc1csc2ccc(Br)cc12`: the Potency result was “inactive”.

Regarding `CCN1CCC(=NNC(=O)c2ccc(C)c([N+](=O)[O-])c2)CC1`, the Potency entry is “inactive”.

`Cc1nnc2n1N=C(c1ccccc1)CS2`: the Potency entry is “inactive”.

With `COc1ccc(OC)c(/C=C/C(=O)OCC(=O)Nc2ccc3c(c2)OCCO3)c1`, the Potency result was “inactive”.

For the compound `Cc1ccn(-c2cccc(-n3ccc(C)n3)n2)n1`, the Potency was 2820 nM (active).

Turning to `Cc1ccc(-c2csc(NC3OC(=O)c4ccccc43)n2)cc1` (stereo unspecified), the Potency result was “inactive”.

Take `CCCCC[C@H]1CN(C2CCCCC2)C(=O)[C@@H]1CC(=O)NCc1ccc(OC)cc1`: the Potency result is “inactive”.

Take `C[C@@H]1NC(=O)[C@@]2(C)[C@@H](c3ccccc3)[C@H]3COc4ccccc4[C@@H]3N2C1=O`: the Potency result is “inactive”.

On to `COc1ccc(C(=O)OCC(=O)N2CC(=O)Nc3ccccc32)cc1Br`, for which the Potency entry was “inactive”.

In the case of `CCc1ccccc1S(=O)(=O)Cc1ccc(C(=O)NCCc2ccccc2)o1`, the Potency result was “inactive”.

As to `CC(=O)NC12CC3CC(C1)CC(C(=O)N1CCN(S(=O)(=O)c4cccs4)CC1)(C3)C2`, the Potency result is “inactive”.

For `O=C(CNC(=O)c1cccs1)N/N=C/c1cccc(Br)c1`, the Potency entry was “inactive”.

Take `CCOc1ccc(N/C=C/C(=O)c2cc(OC)c(OC)c(OC)c2)cc1`: the Potency entry was “inactive”.

`COc1ccc(C(=O)Nc2cccc(S(C)(=O)=O)c2)cc1`: the Potency entry was “inactive”.

In the case of `O=C(COC(=O)C1(c2ccc(F)cc2)CCCC1)N1CCNC1=O`, the Potency entry was “inactive”.

In the case of `CC(Sc1ncnc2c1cnn2-c1ccccc1)C(=O)Nc1ccc(N2CCOCC2)cc1` (stereo unspecified), the Potency entry is “inactive”.

With `O=C(O)/C=C/c1ccc2c(c1)OCCO2`, the Potency entry is “inactive”.

Take `Cc1ccc(-n2nc3cc(Cl)c(NC(=O)c4ccco4)cc3n2)cc1`: the Potency was 3550 nM (active).

With `O=S(=O)(NCc1ccccc1Br)c1ccccc1Br`, the Potency result is “inactive”.

Take `Cc1nc(C)c(-c2csc(NCCc3ccccc3)n2)s1`: the Potency entry is “inactive”.

`COc1ccccc1C1=CC(=O)C[C@H](c2ccc(F)cc2)C1`: the Potency result is “inactive”.

In the case of `COC(=O)c1sc(NC(=O)COC(=O)C2CCC2)c(C(=O)OC)c1C`, the Potency entry is “inactive”.

Take `Cc1ccc(C(=O)NNc2ncnc3ccccc23)cc1`: the Potency was 3980 nM (active).

Consider `O=C(CN1CCN(C2CCS(=O)(=O)C2)CC1)N1N=C(c2ccc(Cl)cc2)CC1c1ccco1` (stereo unspecified), for which the Potency result was “inactive”.

In the case of `Cc1ccc(S(=O)(=O)N2CCCCC2)cc1C(=O)N1CCN(CCO)CC1`, the Potency result is “inactive”.

Turning to `COc1ccc(N2CCN(C(=O)/C(C#N)=C/c3ccccc3)CC2)cc1`, the Potency result is “inactive”.

For the compound `COC(=O)c1cc(NC(=O)C2C3C=CC(C3)C2C(=O)O)cc(C(=O)OC)c1` (stereo unspecified), the Potency entry is “inactive”.

Consider `CCOc1ccc(C(=O)Nc2ccc(S(=O)(=O)Nc3cc(C)on3)cc2)cc1`, for which the Potency entry is “inactive”.

Take `COc1cccc(N2CCN(CC(=O)Nc3ccnn3C3CCCC3)CC2)c1`: the Potency result is “inactive”.

Regarding `COc1ccccc1-c1cc(C(=O)NCCCn2ccnc2)no1`, the Potency entry is “inactive”.

Take `COc1cc(OC)cc(C(=O)NNC(=O)CCOc2ccccc2OC)c1`: the Potency entry is “inactive”.

Consider `Cc1onc(-c2ccccc2)c1C(=O)N1CCN(S(=O)(=O)c2ccccc2C(F)(F)F)CC1`, for which the Potency result was “inactive”.

`CCOC(=O)C1=C(COC(=O)[C@H](C)NS(=O)(=O)c2ccccc2F)NC(=O)NC1C` (stereo partly specified): the Potency entry is “inactive”.

`COCCN(C(=O)CSCc1ccc(C)cc1)c1c(N)n(CC(C)C)c(=O)[nH]c1=O`: the Potency result is “inactive”.

Turning to `COc1ccc(CNC(=O)COC(=O)CCS(=O)(=O)c2ccc(C)cc2)cc1OC`, the Potency entry was “inactive”.

As to `Cc1ccc(Cn2c(C)c3cnn(CC(=O)NCc4ccccn4)c(=O)c3c2C)cc1`, the Potency result was “inactive”.

In the case of `Cc1ccc(C(=O)NNC(=O)c2cccs2)cc1`, the Potency was 2820 nM (active).

As for `CCCCc1ccc(NC(=S)N2CCCC(CO)C2)cc1` (stereo unspecified), the Potency is 2820 nM (active).

Turning to `CCOc1ccc(-c2nnc(-c3ccco3)o2)cc1`, the Potency was 355 nM (active).

On to `CC(NCC(=O)Nc1ccccc1C(=O)NC1CC1)c1ccccc1Cl` (stereo unspecified), for which the Potency result is “inactive”.

In the case of `C=CCC(NC(=O)Cc1ccccc1)C(=O)NCCC` (stereo unspecified), the Potency entry was “inactive”.

In the case of `Cc1ccc(N/N=C2\COC(C)(C)CC2=O)cc1`, the Potency was 3160 nM (active).

Regarding `C1=C(CCNc2ncnc3c2cnn3-c2ccccc2)CCCC1`, the Potency was 2820 nM (active).

Turning to `O=C(Nc1ccc(-c2csc(Nc3cccc(C(F)(F)F)c3)n2)cc1)c1cccc(C(F)(F)F)c1`, the Potency entry was “inactive”.

In the case of `COc1cc(SC)ccc1C(=O)N(Cc1ccccc1)c1ccccc1`, the Potency entry was “inactive”.

For the compound `CCOC(=O)c1sc(NC(=O)COc2ncnc3ccccc23)c(C(=O)OCC)c1C`, the Potency entry is “inactive”.

`CC(=O)c1cccc(S(=O)(=O)N2CCC(n3nnc4cc(F)ccc43)CC2)c1`: the Potency result was “inactive”.

`CCOC(=O)N1CCN(S(=O)(=O)c2ccc3c(c2)C(C)C(=O)N3)CC1` (stereo unspecified): the Potency result was “inactive”.

Take `O=C(Nc1cccc(-c2nc3ncccc3o2)c1)c1ccco1`: the Potency entry is “inactive”.

`CC(=O)c1sc(N/N=C/c2ccc(C(C)C)cc2)nc1C`: the Potency was 794 nM (active).

On to `CCOc1ccc(NC(=O)c2ccc(NC(=O)COC(=O)c3ccc(NC(=O)CC#N)cc3)cc2)cc1`, for which the Potency was 2240 nM (active).

With `CN1CCCC(OC(=O)COc2ccc(Br)cc2)C1` (stereo unspecified), the Potency result was “inactive”.

Take `CC1CCN(C(=O)COC(=O)c2cc(=O)[nH]c3ccccc23)CC1`: the Potency was 2510 nM (active).

For `Cc1ccc(S(=O)(=O)N2CCN(C(=O)COC(=O)c3c(C)noc3C)CC2)c(C)c1`, the Potency result is “inactive”.

For the compound `Cc1ccc(F)c(NC(=O)CCOc2ccccc2C)c1`, the Potency result was “inactive”.

For the compound `COc1ccccc1N1CCN(/N=C/c2ccc(O)cc2O)CC1`, the Potency was 3160 nM (active).

Regarding `Cn1c(CN2CCOCC2)nc2cc(NC(=O)c3ccc(Cl)cc3)ccc21`, the Potency result is “inactive”.

As for `COC(=O)c1c(NC(C)=O)sc(C(=O)Nc2ccccc2OC)c1C`, the Potency entry is “inactive”.

Regarding `OC(c1nc2ccccc2[nH]1)C(O)C(O)C(O)c1nc2ccccc2[nH]1` (stereo unspecified), the Potency entry is “inactive”.

With `Cc1ccc(NC(=O)O/N=C/c2cccc([N+](=O)[O-])c2)cc1`, the Potency entry was “inactive”.

As for `Cc1nn(Cc2ccc(Cl)cc2)c(Cl)c1/C=N/NC(=O)c1cccnc1`, the Potency entry was “inactive”.

As for `C=CCn1c(SCC(=O)Nc2ccc(NC(C)=O)cc2)nc2sc(C)c(C)c2c1=O`, the Potency result was “inactive”.

With `COc1ccc(CNC(=O)COc2ccccc2C(=O)c2cnn(-c3ccccc3)c2)cc1OC`, the Potency entry was “inactive”.

Regarding `Cc1noc(NS(=O)(=O)c2ccc(N/C=C/C(=O)c3ccccc3)cc2)c1C`, the Potency entry is “inactive”.

`O=C(NCc1ccccc1CN1CCCC1)c1cccc(S(=O)(=O)Nc2ccc(F)cc2)c1`: the Potency entry is “inactive”.

As to `C(=N\Nc1ccc2ccccc2n1)/c1ccc2c(c1)OCO2`, the Potency was 100 nM (active).

Consider `O=C(NNc1ncnc2c1cnn2-c1ccccc1)c1ccco1`, for which the Potency entry is “inactive”.
